High-throughput results from PubChem BioAssay.
A selection: hits, their analogues and other compounds. The true share with any hit is near 3.1%.
Mtb BioA inh: blocks M. tuberculosis BioA enzyme activity | inhibition, % at 9.99 µM | hit rate 0.096% among 360,000 | AID 602481 | purified M. tuberculosis BioA enzyme, plate reader; in the data active means inhibition above about 40%; inconclusive means no clear call, values can overlap the other calls
SARS 3CLpro inh: SARS-CoV 3CLpro protease inhibition; AID 1706; hit rate 0.14% among 290,000; recombinant SARS-CoV 3CLpro, quenched FRET peptide cleavage; inhibition, % at 6 µM; P0C6X7; in the data active means inhibition above about 12%
FBA Mtb inh: inhibitors of M. tuberculosis fructose-bisphosphate aldolase. purified M. tuberculosis FBA, fluorescence read-out. hit rate 2.3% among 360,000. P9WQA3. inhibition, % at 1 µM; in the data active means inhibition above about 27%;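 further: 0% = vehicle and 100% = reference inhibitor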
Target sequence (P9WQA3 whole entry, looked up): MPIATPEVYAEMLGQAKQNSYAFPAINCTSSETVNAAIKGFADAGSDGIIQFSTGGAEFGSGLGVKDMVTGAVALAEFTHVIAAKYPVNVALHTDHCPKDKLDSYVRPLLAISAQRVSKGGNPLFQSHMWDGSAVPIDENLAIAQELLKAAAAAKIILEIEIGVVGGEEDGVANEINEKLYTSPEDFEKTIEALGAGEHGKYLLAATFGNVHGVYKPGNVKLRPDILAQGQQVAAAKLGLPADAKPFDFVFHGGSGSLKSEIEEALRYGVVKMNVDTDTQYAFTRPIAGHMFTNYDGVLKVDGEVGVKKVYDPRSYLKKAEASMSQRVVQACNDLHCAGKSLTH
FadD28 binding: M. tuberculosis FadD28 bisubstrate binding inhibition. FadD28 bisubstrate probe binding, fluorescence polarization. inhibition, % at 12.5 µM. hit rate 0.22% among 360,000. AID 588549; in the data active means inhibition above about 8.5%, passing the limit was not always enough; inconclusive means no clear call, values can overlap the other calls
GDH-TPI counter: counter-screen for M. tuberculosis FBA inhibitors: GDH-TPI coupled enzymes. GDH-TPI coupled enzyme counterscreen, NADH absorbance. inhibition, % at 4.8 µM. hit rate 1.2% among 360,000; in the data active means inhibition above about 30%;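 further: 0% = DMSO wells and 100% = wells lacking the enzyme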
An asterisk follows results filed as active; ? = inconclusive; . = no result shown; + = active, no number.

SMILES	Mtb BioA inh	SARS 3CLpro inh	FBA Mtb inh	FadD28 binding	GDH-TPI counter
Cc1ccc2nc(-c3ccccc3)c(Cc3cccc(Cl)c3)n2c1	-1.1	.	8.6	-3.8	.
CCC(=O)Nc1c(OC(=O)CC)ccc2c(C)cc(=O)oc12	0.1	3.2	140.2*	-1.3	9.6
O=C(Nc1cccc(F)c1)N1C[C@H]2[C@@H](c3ccccc31)[C@@H](CO)N2C(=O)Cc1ccccc1	4.5	.	.	.	.
CC1(C)Cc2c(C#N)c(SCC(=O)c3ccccc3)nc(N3CCOCC3)c2CO1	.	0.8	3.6	-2.1	10.3
Cc1cc(NC(=O)c2ccc3nccnc3c2)ccc1Br	0.0	.	-2.6	.	4.0
C[C@H]1CCCCO[C@H](CN(C)C(=O)Nc2ccc(C(F)(F)F)cc2)[C@@H](C)CN([C@@H](C)CO)C(=O)c2cc(NC(=O)Nc3ccccc3)ccc2O1	-2.4	.	.	.	.
C[C@@H]1CN([C@@H](C)CO)S(=O)(=O)c2ccc(C3=CCCCC3)cc2O[C@@H]1CN(C)Cc1ccncc1	-0.8	.	.	.	.
CC(c1ccco1)N(C(=O)c1ccccc1NS(=O)(=O)c1ccc(Cl)c([N+](=O)[O-])c1)c1ccccn1 (stereo not given)	-0.1	2.8	2.8	0.5	32.1*
C[C@H](CO)N1C[C@H](C)[C@H](CN(C)S(C)(=O)=O)Oc2c(NS(C)(=O)=O)cccc2C1=O	-4.8	.	.	.	.
CCNc1ccc2noc3c2c1C(=O)c1ccccc1-3	.	0.1	-3.4	52.0*	1.5
Cc1ccc(-c2[nH]c(-c3ccc(C(=O)O)cc3)nc2-c2ccccc2)cc1	.	-2.5	+	?	17.0
COc1cc(OC)cc(C(=O)NCC(=O)OCc2cc(=O)oc3cc(OC)ccc23)c1	.	6.3	14.9	-6.3	11.3
CCC1NC(C(=O)O)Cc2c1[nH]c1ccccc21 (stereo not given)	0.9	.	47.2*	-1.1	10.8
CO[C@H]1CN(C)C(=O)c2ccc(NC(C)=O)cc2OC[C@@H](C)N(CCC(F)(F)F)C[C@H]1C	1.9	.	.	.	.
CO[C@H]1CN(C)C(=O)c2ccc(NC(C)=O)cc2OC[C@H](C)N(C(=O)C2CCOCC2)C[C@H]1C	0.5	.	.	.	.
COc1ccc(-c2cc3ccc(OCC(C)=O)cc3oc2=O)cc1	0.4	-3.7	154.8*	-2.9	14.8
COc1cc(OC)cc(-c2c(C#Cc3ccsc3)c3cc(-c4ccc5cc[nH]c5c4)ccc3n2C)c1	-1.8	.	19.3	-3.3	32.8*
CCOC(=O)c1oc2nc(C(C)C)c3c(c2c1N)CCC3	5.7	-3.4	123.7*	1.5	17.7
Cc1[nH]n(-c2ccc([N+](=O)[O-])cc2)c(=O)c1C=NCCc1ccc(S(N)(=O)=O)cc1	-0.4	-0.2	-1.8	0.2	23.3
CNC(=S)N1N=C(c2cccs2)CC1c1ccc(OC)cc1 (stereo not given)	4.1	-6.5	2.8	-8.1	47.9*
C[C@H](CO)N1C[C@H](C)[C@H](CN(C)C(=O)Cc2cccnc2)Oc2ncc(-c3cncnc3)cc2C1=O	-1.4	.	.	.	.
C/C=C/c1ccc([C@H]2[C@@H](CO)N(C(=O)C3CC3)[C@H]2CN(C)C(=O)C2CC2)cc1	-2.6	.	.	.	.
CN(c1ccccc1)c1ccc(/C=C(/CCC(=O)O)c2nc3ccccc3s2)cc1[N+](=O)[O-]	.	.	-6.8	19.3*	31.7*
Cc1ccccc1-c1ccc([C@H]2[C@@H](CO)N3CCCCN(C(=O)NC4CCCC4)C[C@H]23)cc1	3.1	.	.	.	.
O=C1C=C(c2cc3ccccc3s2)CCC1	-1.2	.	7.6	-0.6	34.5*
SMILES	Mtb BioA inh	SARS 3CLpro inh	FBA Mtb inh	FadD28 binding	GDH-TPI counter
CC(NC(=O)c1ccccc1F)c1ccccc1 (stereo not given)	.	6.0	1.5	1.0	-3.9
CN(C)CCCN(Cc1ccccc1)C(=S)Nc1ccc(OC(F)F)cc1	0.4	2.0	141.5*	-0.9	7.2
CN1CCN(C(=O)C[C@H]2CC[C@@H]3[C@H](COC[C@H](O)CN3C(=O)Nc3ccc4c(c3)OCO4)O2)CC1	-1.5	.	.	.	.
O=C(Cc1cc(=O)oc2cc(O)ccc12)NC(Cc1ccc(Cl)cc1)C(=O)O (stereo not given)	-0.7	3.2	+	-0.1	7.1
OCCCCCNc1ncnc2ccccc12	-0.1	2.7	-3.1	-3.2	-0.8
COC(=O)c1ccc(C(=O)OC)c(NC(=S)N2CCN(c3ccccc3)CC2)c1	.	-1.1	29.5*	-1.3	15.9
CCOC(=O)CN1N=C(/C=C/c2ccc(OC)cc2)CCC1=O	-1.0	-0.9	1.1	0.9	37.9*
Cc1ccc(/C=N\Nc2nc3ccc(Cl)cc3[nH]2)o1	-0.9	1.2	-0.6	-2.9	44.8*
CCCCCCSc1cccc(-c2nc3cc(C)ccn3c2NC2CCCCC2)c1	-2.7	.	20.9	-5.1	17.5
